From PubChem BioAssay AID652067 (The Scripps Research Institute Molecular Screening Center, 2013)
Among all 370,000 compounds or so, about 5,400 (1.5%) were called active.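 The calls were made as follows: active = activation above the mean of all tested compounds plus 3 SD (cut at about 5.5% in these data); inactive = the rest.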 Only a selection was taken, and actives are over-represented in it overall.

Tested on: DAF-12 nuclear receptor (Haemonchus contortus)
Test: H. contortus DAF-12 nuclear receptor activators, primary screen, cell-based, luminescence, HEK293, lit1-tk-luc reporter (AID 652067);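 also: 100% = response to 3 µM Δ7-dafachronic acid high control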
Conditions: HEK293 hcDAF-12 lit1-tk-luc reporter, at 6.8 µM, hits give high values, 0% DMSO, 100% Δ7-dafachronic acid

Structure (SMILES)	activation
Cc1cccc(NC(=O)c2cc3c(C)nn(-c4ccccc4)c3s2)c1	-3.69% (inactive)
C=CS(=O)(=O)N(Cc1nnn(Cc2ccccc2)c1Br)[C@H](C(=O)OC)C(C)C	-3.12% (inactive)
CC(=O)c1ccc(NC(=O)c2sc3nc4n(c(=O)c3c2C)CCCCC4)cc1	3.47% (inactive)
O=C(NCc1ccccc1)[C@H]1CCCN1C(=O)[C@@H]1CCCN1C(=O)c1ccc(Cl)cc1Cl	-1.62% (inactive)
CCOc1ncccc1C(=O)OCC(=O)c1c[nH]c2ccccc12	4.68% (inactive)
Cc1ccc(-c2c3c(=O)n(C)c(=O)n(C)c3cn2-n2cnnc2)cc1	2.64% (inactive)
Cc1ccc(SCCC(=O)NCc2ccccn2)cc1	0.97% (inactive)
O=c1cc(-c2ccccc2)[nH]c2cc(F)ccc12	-0.52% (inactive)
COCC(C)NC(=O)c1ccc(Cl)c(Cl)c1 (configuration not stated)	-2.09% (inactive)
COC[C@@H]1CCCN1c1ccc2c(c1)O[C@H](C)CCN(C1CC1)S2(=O)=O	-0.65% (inactive)
O=C(Nc1ccc2nc3n(c(=O)c2c1)CCCC3)c1ccc(Cl)nc1	-2.27% (inactive)
O=C(N/N=C\C1CC=CCC1)c1ccc(Br)o1 (configuration not stated)	6.56% (active)
Cc1ccnc(NC(=O)c2ccoc2C)c1	7.44% (active)
Cc1cc(N2CCN(C(=O)OC(C)(C)C)C[C@H]2C)ccc1N1CCN(Cc2ccccc2)[C@H](C)C1	1.47% (inactive)
Cc1ccc(NC(=O)N2CCC(C(=O)NCc3ccc(F)cc3)CC2)cc1	-0.76% (inactive)
C#CCCN([C@H](C(=O)OC)C(C)C)S(=O)(=O)c1ccc(F)cc1Br	-1.11% (inactive)
CC(=O)Nc1ccc(OC[C@@H](O)CN2CCC(C(O)(c3ccccc3)c3ccccc3)CC2)cc1	-1.17% (inactive)
Cc1ccc2nc(-c3ccccc3)c(CC3CCCCC3)n2c1	6.66% (active)
CCOc1ccccc1-c1cc(C(=O)N/N=C(\C)c2cccnc2)c2ccccc2n1	1.52% (inactive)

Structure (SMILES)	activation
N[C@@H](Cc1ccccc1)C(=O)N1CCC(C(=O)NCC(=O)Nc2ccc(F)cc2)CC1	8.85% (active)
CC(C)[C@H]1COCCS(=O)(=O)N1Cc1ccccc1-c1cccc2c1sc1ccccc12	1.38% (inactive)
CCOc1ccc(NC(=O)COC(=O)C2CCC(=O)N2)c([N+](=O)[O-])c1 (configuration not stated)	3.85% (inactive)
COc1ccccc1NC(=O)c1c(Br)cnn1C	-1.66% (inactive)
O=S(=O)(Nc1ccc2nc(-c3ccco3)[nH]c2c1)c1ccccc1	1.02% (inactive)
COc1nc(N=C(N)N)nc2c(C)cccc12	6.14% (active)
CC(=O)N1C(=O)/C(=C2\SC(=S)N(NC(=O)c3ccc(O)cc3)C2=O)c2ccccc21	8.31% (active)
Cc1cccc(C(=O)Nc2c(-c3ccc(F)cc3)nc3ncccn23)c1	-3.14% (inactive)
Cc1cnc(NC(=O)Cn2cnc3c2c(=O)n(C)c(=O)n3C)s1	-1.32% (inactive)
O=C(NCc1ccco1)C1CCCN1S(=O)(=O)c1ccccc1C(F)(F)F (configuration not stated)	-2.37% (inactive)
CCOC(=O)N1CCN(C(=O)C[C@@H]2C(=O)N(CCc3ccc(Cl)cc3)C3=CCCC[C@]32C(=O)OCC)CC1	-4.47% (inactive)
CCCC[C@H]1C2CC(OC(=O)NCc3ccccc3)C(C2)[C@H]2CCCCN21 (some centres not stated)	0.87% (inactive)
CN(C)[C@H]1CCN(c2cccc3c2S(=O)(=O)N2CC[C@H](C2)O3)C1	1.72% (inactive)
COc1cccc(N(C)C(=O)[C@@H](C)[C@@H](O)c2ccc3ccccc3c2)c1	-0.46% (inactive)
Cc1[nH]c2ccccc2c1CC(=O)Nc1ccc(Nc2cccnc2)c(-c2cccc(Cl)c2)c1	1.03% (inactive)
COc1ccc(-c2cc(C(=O)NC(Cc3c[nH]c4ccccc34)C(=O)O)c(C)o2)cc1OC (configuration not stated)	6.3% (active)
CCOC(=O)c1c(NC(=S)SC)sc(C(=O)N2CCc3ccccc3C2)c1C	-0.42% (inactive)
COc1cccc(C2c3[nH]c4ccccc4c3CCN2Cc2cccc(C)n2)c1 (configuration not stated)	3.77% (inactive)
COC(=O)[C@H](C(C)C)N(CCCc1cn(Cc2ccccc2)nn1)S(=O)(=O)c1ccc(F)cc1Br	-4.11% (inactive)

Structure (SMILES)	activation
COc1ccnc(C(=O)N2CCC(Oc3cccnc3)CC2)c1	-0.13% (inactive)
CC(C)CN(CC(C)C)C(=O)CN1c2cccc3cccc(c23)S1(=O)=O	0.46% (inactive)
COc1cccc2cc(C(=O)N(C)C)c(=O)oc12	-0.74% (inactive)
COC(=O)c1cc2c(c3c4cc(F)ccc4n(S(=O)(=O)c4ccccc4)c13)C(=O)N(Cc1ccccc1OC)C2	0.96% (inactive)
O=C(Nc1c(Cl)c(C2CC2)nn1-c1ccccc1)C(Cl)(Cl)Cl	-0.16% (inactive)
CC(C)(C)NC(=O)C(c1ccncc1)N(C(=O)CNC(=O)c1ccco1)c1ccc2c(c1)OCO2 (configuration not stated)	6.8% (active)
CN(CCOc1ccccc1)C(=O)c1cc(COc2c(F)cccc2F)on1	-1.26% (inactive)
CCc1cc2c(=O)c(-c3nc4ccccc4n3C)c(CCCC(=O)O)oc2cc1OC(=O)C(C)(C)C	-0.74% (inactive)
Oc1ccc(Cl)cc1/C=N/c1nc2ccccc2[nH]1	5.95% (active)
CCOCc1nnc(NC(=O)CCC2CCCCC2)s1	-1.11% (inactive)
Cc1cc(NC(=O)c2ccco2)c(=O)n(Cc2c(F)cccc2Cl)c1	-0.57% (inactive)
COC(=O)C1(S(=O)(=O)C2(C(=O)OC)CCCC2)CCCC1	-1.17% (inactive)
CCCCN(CC)C(=O)c1ccccc1Oc1ccccc1	-2.5% (inactive)
Cc1ccc(Cn2cc(CN3[C@@H](CC(C)C)COc4ccc(Cl)cc4S3(=O)=O)nn2)cc1	-0.25% (inactive)
Cc1ccccc1CS(=O)(=O)Cc1ccc(C(=O)Nc2ccc(Cl)cc2)o1	-6.56% (inactive)
COc1cccc(-c2nnc(SCCOc3ccc4c(C)cc(=O)oc4c3)o2)c1	0.05% (inactive)
CC(Oc1ccccc1)C(=O)NN1Cc2ccccc2C1=N (configuration not stated)	-1.32% (inactive)
O=C(NCc1cccs1)C1CCCN(S(=O)(=O)c2ccc([N+](=O)[O-])cc2)C1 (configuration not stated)	-2.29% (inactive)
Cc1cccc(NC(=S)NC(=O)c2ccc(Br)o2)c1	6.48% (active)
